# In PubChem BioAssay (EPA / NIEHS):
# The source holds several records for some structures; these can differ, active in one and inactive in another. The source made the active and inactive calls. The calls were made as follows: active = hit-call score of the fitted dose curve at least 0.9, where 1 is the maximum; inactive = score below 0.9.
# Experiments:
# [1] = CEETOX_H295R_DOC: CeeTox H295R High-throughput Steroidogenesis Assay for DOC (AID 2283439); details: actives raise or lower the signal
# Outline: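 H295R, fsk 10 uM ×48 h pre, cmpd ×48 h (0.1% DMSO). Media → MTBE extr. → LC-MS/MS, DOC. Bidirectional fit vs DMSO; MTT viability same wells, re-test diluted if <70%.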
# [2] = CEETOX_H295R_PROG: CeeTox H295R High-throughput Steroidogenesis Assay for Progesterone (PROG) (AID 2283442); details: actives raise or lower the signal;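 as to AC50: human H295R adrenal cells primed with 10 µM forskolin before dosing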
# Outline: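 H295R adrenal cells prestimulated 48 h with 10 uM forskolin, then exposed 48 h to test chemical in 0.1% DMSO. Progesterone in medium quantified by HPLC-MS/MS after MTBE extraction; viability checked by MTT in same wells.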
# [3] = CEETOX_H295R_TESTO: CeeTox H295R High-throughput Steroidogenesis Assay for Testosterone (TESTO) (AID 2283457); details: actives raise or lower the signal;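 as to AC50: cells exposed to chemicals for 48 h before medium collection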
# Outline: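 H295R adrenal cells, passage ≤10, exposed to chemicals for 48 h. Testosterone in medium measured by MTBE extraction and HPLC-MS/MS against a 7-point standard curve. Bidirectional fit versus DMSO; MTT viability checked in the same wells.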
# [4] = CEETOX_H295R_ESTRADIOL: CeeTox H295R High-throughput Steroidogenesis Assay for Estradiol (AID 2283440); details: actives raise or lower the signal;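 also: estradiol secreted into medium quantified by LC-MS/MS after dansyl derivatisation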
# Outline: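 H295R cells pre-stimulated 48 h with 10 uM forskolin, then exposed 48 h to chemical in 0.1% DMSO. Medium estradiol quantified by MTBE extraction, dansyl derivatisation and HPLC-MS/MS; bidirectional fit versus DMSO; MTT viability required >/=70%.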
# [5] = CEETOX_H295R_ESTRONE: CeeTox H295R High-throughput Steroidogenesis Assay for Estrone (AID 2283441); details: actives raise or lower the signal;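 also: estrone secreted into medium measured by LC-MS/MS after dansyl derivatization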
# Outline: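 Forskolin-stimulated H295R cells are treated 48 h with chemical, and estrone in the medium is measured by LC-MS/MS. Activity is fitted in both directions relative to DMSO controls, with chemicals diluted until MTT viability reaches at least 70%.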
# [6] = read-out: Tumor necrosis factor receptor superfamily member 6 (Homo sapiens) (UniProt P25445); experiment: LTEA_HepaRG_FAS: Life Technologies and Expression Analysis (LTEA) Assay for Fas cell surface death receptor (FAS) using HepaRG (AID 2283447); details: mRNA level, 48 h; actives raise or lower the signal
# Outline: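 Differentiated human HepaRG cells, pre-cultured 48 h, were exposed in duplicate for 48 h to 8-point half-log concentrations (top 100 uM, 0.5% DMSO) in serum-free induction medium; FAS mRNA measured by qRT-PCR, normalized to ACTB/GAPDH/POLR2A, bidirectional fit versus DMSO.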
# [7] = read-out: Fatty acid synthase (Homo sapiens) (UniProt P49327); experiment: LTEA_HepaRG_FASN: Life Technologies and Expression Analysis (LTEA) Assay for Fatty Acid Synthase (FASN) using HepaRG (AID 2283448); details: mRNA level, 48 h; actives raise or lower the signal
# Outline: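 In human HepaRG cultures, 48 h chemical exposure (up to 100 uM, 0.5% DMSO) preceded TaqMan qRT-PCR of FASN.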
# [8] = read-out: Cyclin Dependent Kinase Inhibitor 1A (CDKN1A), CDKN1A (gene 1026); experiment: LTEA_HepaRG_CDKN1A: Life Technologies and Expression Analysis (LTEA) Assay for Cyclin Dependent Kinase Inhibitor 1A (CDKN1A) using HepaRG (AID 2283450); details: mRNA level, 48 h; actives raise or lower the signal
# Outline: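 Differentiated HepaRG cells in serum-free induction medium, exposed 48 h in duplicate to eight half-log concentrations up to 100 uM in 0.5% DMSO. mRNA measured by TaqMan qRT-PCR, normalized to ACTB, GAPDH, POLR2A; bidirectional fit versus DMSO.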
# [9] = read-out: Cyclin D1 (CCND1), CCND1 (gene 595); experiment: LTEA_HepaRG_CCND1: Life Technologies and Expression Analysis (LTEA) Assay for Cyclin D1 (CCND1) using HepaRG (AID 2283451); details: mRNA level, 48 h; actives raise or lower the signal
# Outline: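 Differentiated HepaRG cells exposed 48 h in serum-free induction medium to eight half-log concentrations from 100 uM top, 0.5% DMSO, duplicates. CCND1 mRNA measured by Fluidigm TaqMan qRT-PCR, normalised to ACTB, GAPDH, POLR2A; bidirectional fit.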
# [10] = read-out: catalase (CAT), CAT (gene 847); experiment: LTEA_HepaRG_CAT: Life Technologies and Expression Analysis (LTEA) Assay for catalase (CAT) using HepaRG (AID 2283452); details: mRNA level, 48 h; actives raise or lower the signal;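 as to AC50: TaqMan qRT-PCR signal normalized to ACTB GAPDH and POLR2A housekeeping genes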
# Outline: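 Differentiated HepaRG cells in serum-free induction medium were dosed 48 h in duplicate, eight half-log concentrations from 100 uM in 0.5% DMSO. Transcript measured by TaqMan qRT-PCR, normalised to ACTB/GAPDH/POLR2A, fitted bidirectionally against DMSO.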
# [11] = read-out: flavin-containing dimethylaniline monooxygenases 3 (FMO3), FMO3 (gene 2328); experiment: LTEA_HepaRG_FMO3: Life Technologies and Expression Analysis (LTEA) Assay for flavin-containing dimethylaniline monooxygenases 3 (FMO3) using HepaRG (AID 2283453); details: mRNA level, 48 h; actives raise or lower the signal
# Outline: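 Eight-point concentration-response in serum-free HepaRG cultures (top 100 uM, 0.5% DMSO, 48 h). Read-out: FMO3 mRNA level normalized to three endogenous control genes, fitted bidirectionally versus vehicle.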
# [12] = read-out: Cytochrome P450 (CYP1A1), CYP1A1 (gene 1543); experiment: LTEA_HepaRG_CYP1A1: Life Technologies and Expression Analysis (LTEA) Assay for Cytochrome P450 (CYP1A1) using HepaRG (AID 2283454); details: mRNA level, 48 h; actives raise or lower the signal
# Outline: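 Differentiated human HepaRG cells, after 48 h plating, exposed in duplicate for 48 h in serum-free induction medium to 8 half-log concentrations up to 100 uM in 0.5% DMSO. CYP1A1 mRNA by qRT-PCR, normalized to ACTB/GAPDH/POLR2A; bidirectional fit versus DMSO.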
# [13] = read-out: CFLAR gene, CFLAR (gene 8837); experiment: LTEA_HepaRG_CFLAR: Life Technologies and Expression Analysis (LTEA) Assay for CFLAR gene using HepaRG (AID 2283455); details: mRNA level, 48 h; actives raise or lower the signal
# Outline: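 Gain- or loss-of-signal changes in CFLAR transcript were fitted bidirectionally relative to 0.5% DMSO. Cells (HepaRG, duplicate wells) were dosed for 48 h across eight half-log concentrations topping at 100 uM; quantitation by TaqMan qRT-PCR.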
# [14] = read-out: Forkhead box O1 (FOXO1), FOXO1 (gene 2308); experiment: LTEA_HepaRG_FOXO1: Life Technologies and Expression Analysis (LTEA) Assay for Forkhead box O1 (FOXO1) using HepaRG (AID 2283456); details: mRNA level, 48 h; actives raise or lower the signal
# Outline: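 Using one lot of HepaRG hepatic cells kept in 0.5% DMSO, the team applied test chemicals in duplicate, half-log dilutions from 100 uM, for 48 h. Expression, normalised to ACTB/GAPDH/POLR2A, was compared with vehicle in either direction.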
# [15] = read-out: growth arrest and DNA damage 45 (GADD45A), GADD45A (gene 1647); experiment: LTEA_HepaRG_GADD45A: Life Technologies and Expression Analysis (LTEA) Assay for growth arrest and DNA damage 45 (GADD45A) using HepaRG (AID 2283458); details: mRNA level, 48 h; actives raise or lower the signal
# Outline: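 Eight-point concentration-response in HepaRG cells: 48 h chemical exposure, 0.5% DMSO vehicle, top dose 100 uM. Normalized qRT-PCR mRNA readout with bidirectional fitting relative to DMSO.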
# [16] = read-out: Forkhead box O3 (FOXO3), FOXO3 (gene 2309); experiment: LTEA_HepaRG_FOXO3: Life Technologies and Expression Analysis (LTEA) Assay for Forkhead box O3 (FOXO3) using HepaRG (AID 2283459); details: mRNA level, 48 h; actives raise or lower the signal
# Outline: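 Gene-expression endpoint: FOXO3 transcript level by qRT-PCR in HepaRG cultures treated 48 h with chemicals up to 100 uM (half-log, 0.5% DMSO vehicle).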
# [17] = read-out: ABC Transporter (ABCB1), ABCB1 (gene 5243); experiment: LTEA_HepaRG_ABCB1: Life Technologies and Expression Analysis (LTEA) Assay for ABC Transporter (ABCB1) using HepaRG (AID 2283460); details: mRNA level, 48 h; actives raise or lower the signal
# Outline: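 Human liver HepaRG line treated 48 h with up to 100 uM compound (eight half-log points, 0.5% DMSO); ABCB1 mRNA change fitted bidirectionally against DMSO controls.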
# [18] = read-out: growth arrest and DNA damage 45 (GADD45B), GADD45B (gene 4616); experiment: LTEA_HepaRG_GADD45B: Life Technologies and Expression Analysis (LTEA) Assay for growth arrest and DNA damage 45 (GADD45B) using HepaRG (AID 2283461); details: mRNA level, 48 h; actives raise or lower the signal
# Outline: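 Differentiated human HepaRG cells in serum-free induction medium exposed 48 h in duplicate to eight concentrations, top 100 uM, half-log steps, 0.5% DMSO. GADD45B mRNA by TaqMan qRT-PCR, normalized to ACTB, GAPDH, POLR2A; bidirectional fit versus DMSO.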
# [19] = read-out: ABC Transporter (ABCC3), ABCC3 (gene 8714); experiment: LTEA_HepaRG_ABCC3: Life Technologies and Expression Analysis (LTEA) Assay for ABC Transporter (ABCC3) using HepaRG (AID 2283462); details: mRNA level, 48 h; actives raise or lower the signal
# Outline: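 Differentiated human HepaRG cells exposed 48 h in serum-free induction medium, 0.5% DMSO vehicle, 8-point half-log series to 100 uM in duplicate. ABCC3 mRNA by qRT-PCR, normalised to ACTB, GAPDH, POLR2A; bidirectional fit vs DMSO.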
# [20] = read-out: Cyclin D2 (CCND2), CCND2 (gene 894); experiment: LTEA_HepaRG_CCND2: Life Technologies and Expression Analysis (LTEA) Assay for Cyclin D2 (CCND2) using HepaRG (AID 2283449); details: mRNA level, 48 h; actives raise or lower the signal;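 also: CCND2 transcript measured by TaqMan qRT-PCR and normalised to three housekeeping genes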
# Outline: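 In this HepaRG study, an eight-point concentration series (max 100 uM, 0.5% DMSO) is applied for 48 h. CCND2 mRNA change is derived by qRT-PCR normalised to ACTB, GAPDH and POLR2A.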
# Chain of Fatty acid synthase (Homo sapiens) (P49327 whole entry, looked up): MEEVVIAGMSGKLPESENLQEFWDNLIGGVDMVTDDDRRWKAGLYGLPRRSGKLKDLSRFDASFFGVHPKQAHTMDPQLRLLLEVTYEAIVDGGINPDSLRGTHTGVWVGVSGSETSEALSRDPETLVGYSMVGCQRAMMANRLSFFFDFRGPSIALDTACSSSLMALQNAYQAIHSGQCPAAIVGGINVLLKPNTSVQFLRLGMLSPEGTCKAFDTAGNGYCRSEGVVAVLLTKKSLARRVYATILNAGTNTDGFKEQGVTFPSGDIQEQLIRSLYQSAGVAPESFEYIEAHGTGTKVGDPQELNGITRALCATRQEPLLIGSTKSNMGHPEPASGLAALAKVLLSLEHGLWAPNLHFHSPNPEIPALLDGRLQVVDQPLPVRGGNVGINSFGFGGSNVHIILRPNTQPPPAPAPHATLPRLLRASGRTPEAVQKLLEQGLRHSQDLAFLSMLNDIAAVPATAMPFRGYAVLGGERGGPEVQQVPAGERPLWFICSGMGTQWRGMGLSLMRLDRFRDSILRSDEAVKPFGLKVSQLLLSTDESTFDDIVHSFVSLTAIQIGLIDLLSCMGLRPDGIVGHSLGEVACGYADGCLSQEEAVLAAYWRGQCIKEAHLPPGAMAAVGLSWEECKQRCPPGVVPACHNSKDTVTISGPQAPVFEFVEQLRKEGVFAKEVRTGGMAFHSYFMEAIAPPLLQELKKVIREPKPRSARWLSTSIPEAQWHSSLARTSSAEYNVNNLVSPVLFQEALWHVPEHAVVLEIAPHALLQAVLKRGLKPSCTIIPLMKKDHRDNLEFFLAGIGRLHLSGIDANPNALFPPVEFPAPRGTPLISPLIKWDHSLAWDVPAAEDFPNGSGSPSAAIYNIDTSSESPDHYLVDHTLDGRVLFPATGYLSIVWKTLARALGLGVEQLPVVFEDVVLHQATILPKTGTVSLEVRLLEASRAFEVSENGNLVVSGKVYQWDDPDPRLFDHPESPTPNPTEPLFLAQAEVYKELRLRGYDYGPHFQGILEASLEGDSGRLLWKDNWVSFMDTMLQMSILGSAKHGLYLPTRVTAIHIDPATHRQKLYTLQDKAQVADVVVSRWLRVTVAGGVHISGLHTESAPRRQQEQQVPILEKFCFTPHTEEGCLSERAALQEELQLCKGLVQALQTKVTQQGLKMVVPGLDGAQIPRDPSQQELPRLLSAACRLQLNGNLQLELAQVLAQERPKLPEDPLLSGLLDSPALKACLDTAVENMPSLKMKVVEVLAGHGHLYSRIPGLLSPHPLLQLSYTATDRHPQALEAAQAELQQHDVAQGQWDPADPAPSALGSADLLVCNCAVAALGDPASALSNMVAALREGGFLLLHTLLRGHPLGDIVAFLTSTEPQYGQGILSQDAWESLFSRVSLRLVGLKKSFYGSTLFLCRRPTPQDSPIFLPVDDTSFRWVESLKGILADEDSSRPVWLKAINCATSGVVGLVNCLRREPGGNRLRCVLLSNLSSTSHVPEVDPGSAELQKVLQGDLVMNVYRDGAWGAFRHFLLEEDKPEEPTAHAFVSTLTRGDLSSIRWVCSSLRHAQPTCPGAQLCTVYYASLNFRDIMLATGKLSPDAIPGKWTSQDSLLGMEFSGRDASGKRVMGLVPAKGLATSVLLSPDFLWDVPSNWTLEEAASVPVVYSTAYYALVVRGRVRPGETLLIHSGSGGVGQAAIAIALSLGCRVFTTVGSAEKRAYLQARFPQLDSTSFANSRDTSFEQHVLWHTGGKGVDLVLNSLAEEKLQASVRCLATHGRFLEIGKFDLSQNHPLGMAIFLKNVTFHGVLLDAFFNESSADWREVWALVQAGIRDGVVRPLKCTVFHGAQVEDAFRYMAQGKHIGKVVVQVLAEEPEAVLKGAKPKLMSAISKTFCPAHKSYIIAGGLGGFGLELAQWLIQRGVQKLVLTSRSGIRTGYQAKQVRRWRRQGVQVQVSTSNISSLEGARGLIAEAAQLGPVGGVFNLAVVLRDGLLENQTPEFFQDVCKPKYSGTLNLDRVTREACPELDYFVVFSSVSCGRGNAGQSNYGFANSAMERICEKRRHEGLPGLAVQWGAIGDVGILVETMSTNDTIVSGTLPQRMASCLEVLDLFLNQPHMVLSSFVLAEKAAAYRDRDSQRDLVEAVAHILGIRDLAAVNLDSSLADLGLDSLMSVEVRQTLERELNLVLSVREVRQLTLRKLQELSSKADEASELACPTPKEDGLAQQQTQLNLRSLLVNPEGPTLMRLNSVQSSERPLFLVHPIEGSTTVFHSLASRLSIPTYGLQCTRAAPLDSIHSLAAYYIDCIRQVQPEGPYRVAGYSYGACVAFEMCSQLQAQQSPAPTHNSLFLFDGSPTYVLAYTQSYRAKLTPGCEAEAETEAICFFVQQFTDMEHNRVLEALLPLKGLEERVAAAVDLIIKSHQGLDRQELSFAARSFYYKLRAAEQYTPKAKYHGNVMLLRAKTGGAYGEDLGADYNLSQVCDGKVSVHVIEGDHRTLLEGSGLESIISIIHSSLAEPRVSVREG
smiles,measurement,setting,value
CN(CCCC(=O)c1cccnc1)N=O,outcome,[1],inactive
same,outcome,[2],inactive
same,outcome,[3],inactive
CCCCCCCCC(=O)NCc1ccc(O)c(OC)c1,outcome,[1],inactive
same,outcome,[4],inactive
same,outcome,[5],inactive
same,outcome,[2],inactive
CCOP(=S)(OCC)Oc1nc(Cl)c(Cl)cc1Cl,outcome,[1],inactive
same,outcome,[4],inactive
same,outcome,[5],inactive
same,AC50,[2],39.3 µM (active)
same,outcome,[6],inactive
same,outcome,[7],inactive
same,outcome,[8],inactive
same,outcome,[9],inactive
same,outcome,[10],inactive
same,outcome,[11],inactive
same,AC50,[12],34.4 µM (active)
same,outcome,[13],inactive
same,outcome,[14],inactive
same,AC50,[3],62.6 µM (active)
same,outcome,[15],inactive
same,outcome,[16],inactive
same,outcome,[17],inactive
same,outcome,[18],inactive
same,outcome,[19],inactive
O=C(O)C(Cl)(Cl)Cl,outcome,[6],inactive
same,outcome,[7],inactive
same,outcome,[20],inactive
same,outcome,[8],inactive
same,outcome,[9],inactive
same,AC50,[10],0.207 µM (active)
same,outcome,[10],inactive
same,outcome,[11],inactive
same,AC50,[12],50 µM (active)
same,outcome,[12],inactive
same,outcome,[13],inactive
same,outcome,[14],inactive
same,outcome,[15],inactive
same,outcome,[16],inactive
same,outcome,[17],inactive
same,outcome,[18],inactive
same,outcome,[19],inactive
Nc1ccc(-c2ccc(N)c(Cl)c2)cc1Cl,outcome,[1],inactive
same,outcome,[4],inactive
same,outcome,[5],inactive
same,outcome,[2],inactive
C1CCC(NC2CCCCC2)CC1,outcome,[1],inactive
same,AC50,[2],12.7 µM (active)
C[C@]12CC[C@H](O)CC1=CC[C@@H]1[C@@H]2CC[C@]2(C)C(=O)CC[C@@H]12,outcome,[1],inactive
same,outcome,[4],inactive
same,outcome,[5],inactive
same,outcome,[2],inactive
NC(=O)O,outcome,[6],inactive
same,outcome,[7],inactive
same,outcome,[8],inactive
same,outcome,[9],inactive
same,outcome,[10],inactive
same,outcome,[11],inactive
same,outcome,[12],inactive
same,outcome,[13],inactive
same,outcome,[14],inactive
same,outcome,[15],inactive
same,outcome,[16],inactive
same,outcome,[17],inactive
same,outcome,[18],inactive
same,outcome,[19],inactive
